Type in all cases: functional
Test [1] concerns Plasmodium falciparum. In words: GSK_TCMDC: Inhibition of Plasmodium falciparum 3D7 in whole red blood cells, using parasite LDH activity as an index of growth. Test compounds present at 2uM.
Test [2] concerns Plasmodium falciparum. In words: GSK_TCMDC: Inhibition of Plasmodium falciparum Dd2 in whole red blood cells, using parasite LDH activity as an index of growth. Test compounds present at 2uM.
In another test the test system is HepG2. In words: GSK_TCMDC: Percent inhibition of human HepG2 cell line. Test compounds present at 10uM.

Experimental findings from ChEMBL document CHEMBL1157539, “Thousands of chemical starting points for antimalarial lead identification” (Nature, 2010) are described below.

One may read the Inhibition as the share of the control response that was lost under treatment. A low value points to little suppression.

As for `CC(C)[C@H](NC(=O)c1ccc(O)c(-c2ccc(Cl)c(Cl)c2)c1)C(=O)NC1CCCCCC1`, the values for the Inhibition in the test with Plasmodium falciparum [1], in the test with Plasmodium falciparum [2] and in the test with HepG2 were 99%, 99% and 0%, respectively.
Turning to `Fc1cccc(COc2ccc(-n3ccc4c(NCCCn5ccnc5)ncnc43)cc2Cl)n1`, the Inhibition with Plasmodium falciparum [1] came out at 87%; in the test with Plasmodium falciparum [2], 29%; with HepG2, 14%.
With `CCNC(=O)Nc1ccc(-c2cccc(-c3nc4cccc(C)c4[nH]3)c2)cc1`, the Inhibition with Plasmodium falciparum [1] is recorded as 91%; in the test on Plasmodium falciparum [2] it was 34%; with HepG2 it was 16%.
On the same counts, the results for `O=c1ccc(CNc2nc(NCCc3ccccc3)nc3ccc(Cl)cc23)c[nH]1` are 99%, 16% and 9%.
On the same counts, the results for `Cl.Oc1cc(-c2nc(-c3ccccc3)[nH]c2-c2ccncc2)ccc1Cl` are 96%, 91% and 64%.
For `Cl.c1ccc2c(c1)ncn2-c1ccnc(Nc2ccncc2)n1` the same measures were 89%, 80% and 0%.
As for `COc1cc(NC(=O)c2ccc3c(=O)n(Cc4ccccc4)c(=S)[nH]c3c2)cc(OC)c1OC`, the values for the Inhibition in the test with Plasmodium falciparum [1], in the test with Plasmodium falciparum [2] and in the test with HepG2 were 94%, 47% and 6%, respectively.
In the case of `CC(C)c1ccc(NC(=O)NC2CCN(CCCCCN(C)C(=O)/C=C/c3ccc(Cl)c(Cl)c3)C2)cc1` (stereo not drawn), the Inhibition amounted to 99% in the test on Plasmodium falciparum [1], 3% in the test with Plasmodium falciparum [2] and 28% in the test with HepG2.
For `Br.CCc1cccc(OCCCON2C(=N)N=C(N)NC2(C)C)c1` the same measures were 95%, 94% and 63%.
On the same counts, the results for `O=C(Nc1cccc(-c2cccc(-c3nc4ccccc4[nH]3)c2)c1)c1ccncc1` are 99%, 38% and 27%.
As to `CC(CN1CCN(C)CC1)C(=O)Nc1cccc(-c2ccc(-c3nc4cc(F)ccc4[nH]3)cc2)c1` (stereo not drawn), the figures for the Inhibition in the test on Plasmodium falciparum [1], in the test with Plasmodium falciparum [2] and in the test on HepG2 were 100%, 98% and 10%, respectively.
On the same counts, the results for `O=C(Nc1cccc(-c2ccc(CN3CCC(O)CC3)cc2)c1)c1cccc(Cl)c1.O=C(O)C(F)(F)F` are 96%, 2% and 11%.
On the same counts, the results for `N#Cc1ccc(-c2ccc(C(=O)NCCCCN3CCC(c4ccc5c(c4OCc4ccccn4)CCCC5)CC3)cc2)cc1` are 96%, 39% and 37%.
For `CN1CCN(c2ccnc3ccc(NC(=O)Cc4ccc5ccccc5c4)cc23)CC1`, the Inhibition in the test with Plasmodium falciparum [1] came out at 100%; with Plasmodium falciparum [2] it was 89%; in the test with HepG2, 6%.
Consider `O=C(Nc1cc(Cl)ccc1O)c1ccc(Oc2ccc(C(=O)Nc3cc(Cl)ccc3O)cc2)cc1`, for which the figures for the Inhibition in the test with Plasmodium falciparum [1], in the test with Plasmodium falciparum [2] and in the test with HepG2 were 97%, 91% and 32%, respectively.
On the same counts, the results for `Cc1cccc2nc(-c3ccc(-c4cccc(NC(=O)Nc5ccc6c(c5)OCO6)c4)cc3)[nH]c12` are 100%, 39% and 28%.
On the same counts, the results for `CCN1C(=O)N(CCC(C)C)C2(CCN(Cc3ccc(OC)cc3O)CC2)C1=O` are 89%, 77% and 13%.
On the same counts, the results for `CC(=O)C1=NN(c2ccc(C)cc2)C(c2cccs2)N1c1ccccc1` (stereo not drawn) are 89%, 64% and 0%.
As to `CC(=O)c1cccc2c(NC(=O)Nc3ccc4nccc(N5CCN(C)CC5)c4c3)cccc12.Cl`, the Inhibition with Plasmodium falciparum [1] stood at 99%; in the test with Plasmodium falciparum [2] it was 94%; in the test on HepG2 it was 13%.
Take `COc1ccc(C=Cc2cc(=N)c3ccccc3[nH]2)cc1Br`: the Inhibition in the test on Plasmodium falciparum [1] stood at 100%; in the test with Plasmodium falciparum [2], 88%; with HepG2, 55%.
On the same counts, the results for `O=C(NCCCCCN1CCC(c2c[nH]c3ccccc23)CC1)Nc1ccc(Cl)c(Cl)c1` are 92%, 0% and 42%.
For `Cc1cc2c(NC(=O)NC3CCN(CCc4cccc(Cl)c4)CC3)cccc2cn1.Cl` the same measures were 100%, 27% and 12%.
For the molecule `Clc1cccc(C23N/C(=N\c4nc5ccccc5[nH]4)NC2(c2ccccc2)N/C(=N\c2nc4ccccc4[nH]2)N3)c1` (stereo not drawn), the Inhibition in the test with Plasmodium falciparum [1] is 85%; with Plasmodium falciparum [2] it was 88%; in the test with HepG2 it was 0%.
On the same counts, the results for `Oc1ccc2ccccc2c1C=NNc1nc(=Nc2ccccc2)[nH]c(=Nc2ccccc2)[nH]1` are 99%, 73% and 55%.
On the same counts, the results for `CCCc1cc(NCC)nc(Nc2ccc(F)cc2)n1` are 86%, 36% and 16%.
On the same counts, the results for `COc1cc(C(=O)NC2CCN(Cc3ccccc3)CC2)ccc1-c1cc2cc(Cl)c(Cl)cc2[nH]1.O=C(O)C(F)(F)F` are 100%, 100% and 33%.
On to `CS(=O)(=O)c1ccc(-c2cncc(Nc3cccc([N+](=O)[O-])c3)c2)cc1`, for which the Inhibition in the test with Plasmodium falciparum [1] is 97%; in the test on Plasmodium falciparum [2] it was 70%; in the test on HepG2 it was 6%.
On to `CN(Cc1cccc(O)c1)C1CCN(c2cc(NC(=O)c3ccc(F)cc3)ccn2)C1.O=C(O)C(F)(F)F` (stereo not drawn), for which the values for the Inhibition in the test on Plasmodium falciparum [1], in the test with Plasmodium falciparum [2] and in the test on HepG2 were 91%, 6% and 5%, respectively.
For `O=C(NCc1ccc(Cl)c(Cl)c1)c1cccc(C2CCCN(Cc3ccc4[nH]cnc4c3)C2)c1` (stereo not drawn) the same measures were 95%, 30% and 3%.
On the same counts, the results for `CN1CCC(COc2ccc(CN3CCC(NC(=O)c4cccc(Cl)c4)CC3)cc2)CC1.O=C(O)C(F)(F)F` are 94%, 13% and 16%.
For `CCn1c(-c2nonc2N)nc2c(-c3cccc(NC(=O)Nc4cccc(C(F)(F)F)c4)c3)ncc(OCCCN)c21.O=C(O)C(F)(F)F` the same measures were 95%, 70% and 21%.
